LGR2 inh: blocks bursicon-induced cAMP signaling via Drosophila LGR2 | HEK293 LGR2, CRE-luciferase, bursicon-stimulated, 4 h | inhibition, % at 9.99 µM | actives 0.35% (n = 380,000);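 active means drop in luminescence signal, shown as inhibition above about 50% in the replicate tests, limit read from the data, passing the limit was not always enough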;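 further: agonist challenge used bursicon conditioned medium at about half maximal strength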
TWEAK Fn14 block: TWEAK-Fn14 signaling inhibition. TWEAK-stimulated Fn14 reporter cells, luciferase luminescence, 8 h. inhibition, % at 10 µM. actives 2% (n = 360,000). AID 1159606; in the data active means inhibition above about 50%
HSF1 inh: HSF1 inhibition; NIH3T3-HGL HSE-luciferase, MG132-induced, luminescence 8 h; stronger effect = lower value; actives 0.77% (n = 300,000); activity change, negative = inhibition, % at 7.5 µM (by protocol);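 active means more than half of replicate wells show activity change below -50%, luminescence cut by over half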;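 further: luciferase reports HSF-1 transcriptional activity via heat shock element; 0% = median of DMSO wells and -100% = zero luminescence signal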
LMP1 NFkB inh: Epstein-Barr LMP1 NF-kappaB reporter inhibition. LMP1-induced NF-kappaB luciferase reporter cells, luminescence. inhibition, % at 12.5 µM. actives 0.69% (n = 350,000); in the data active means inhibition above about 41%;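 further: 0% = neutral control wells and 100% = reference inhibitor control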
TROY signal inh: inhibitors of TROY-dependent NF-kB signaling; inhibition, % at 10 µM; AID 1347056; actives 0.98% (n = 360,000); Q293 LMP1-TROYcd NF-kB luciferase reporter, 4 h;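 active means compounds whose plate-normalised and pattern-corrected inhibition of the luciferase reporter signal at the single screening dose is 50% or more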
HSF1 activator: increases HSF-1 driven luciferase reporter signal; NIH3T3-HGL HSF-1 luciferase reporter, MG132, 8 h; 100% = twice DMSO control signal; activation, % at 9 µM; actives 1.7% (n = 300,000);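 active means mean replicate activation of at least 50% with a set share of replicates each reaching 50%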;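 further: 0% = median of the neutral control wells and 100% = twice that signal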
Starred values were filed as active, the others as inactive; u = inconclusive; x = no result shown. Most compounds without a hit are left out; they make up all but 3.6% or so of the library.

SMILES | LGR2 inh | TWEAK Fn14 block | HSF1 inh | LMP1 NFkB inh | TROY signal inh | HSF1 activator
CCCN1[C@@H]2c3cccc(=O)n3C[C@H]1[C@H](CO)[C@H]2C(=O)N(C)C | 11 | x | x | x | x | x
Cc1cc(N(CCCl)CCCl)ccc1/C=N/NC(=O)c1ccco1 | x | 9 | 6 | 53* | -35 | -1
CCCCNC(=O)c1c(N)n(CCCOC)c2nc3ccccc3nc12 | x | 4 | 5 | 15 | 26 | 13
C=Cc1cc(OC)c2c(c1)c(=O)oc1c2cc(OC)c2c(O)ccc(C3OC(C)C(O)C(C)(O)C3O)c21 (stereo unspecified) | x | 91* | x | 88* | -5 | x
O=C(Cc1ccccn1)N1CC2(C1)[C@H](c1ccccc1)[C@H](CO)N2Cc1ccccn1 | 3 | x | x | x | x | x
COc1ccc(C2C([N+](=O)[O-])=C(N)Oc3c2c(=O)oc2ccccc32)cc1 (stereo unspecified) | x | x | 9 | x | x | 33
C=CCn1c(O)c(C(C)=NCCN2CCCCC2)c(=O)[nH]c1=O | x | -5 | -5 | -8 | -25 | -6
O=C(/C=C/c1ccc2c(c1)OCO2)c1c(O)n(CCC2=CCCCC2)c(=O)[nH]c1=O | x | 51* | x | -9 | 19 | x
O=C1NC(=S)N(C2CC2)C(=O)/C1=C/c1ccc2c(c1)CCN2CCCCl | 19 | 12 | -79* | 0 | 3 | -83
O=C(O)[C@@H]1[C@@H](CO)[C@@H]2Cn3c(ccc(-c4ccccc4)c3=O)[C@H]1N2S(=O)(=O)c1ccccc1F | 1 | x | x | x | x | x
C/C=C/c1ccc([C@@H]2[C@H](CO)N3CCCCN(C(=O)Cc4cccnc4)C[C@@H]23)cc1 | 6 | x | x | x | x | x
COc1cc(/C=C/[N+](=O)[O-])ccc1OC(=O)c1cccnc1 | x | 47 | 23 | 18 | 66* | 39
Cc1ccc(N2C(=O)NC(=O)/C(=C\C=C\c3ccco3)C2=O)cc1C | 7 | 14 | 90 | -33 | 10 | 146*
O=C(Cc1cccnc1)N1CCCCN2[C@H](CO)[C@@H](c3ccc(/C=C/c4ccccc4)cc3)[C@H]2C1 | 5 | x | x | x | x | x
COC(=O)c1c(N)n(Cc2ccc(OC)cc2)c2nc3ccccc3nc12 | 24 | 35 | x | -4 | 46 | x
Oc1ccc(O)c2c1C1(Cl)C(Cl)=C(Cl)C2(Cl)C1(Cl)Cl | 23 | 43 | x | 6 | 52* | x
COc1cccc(C2C([N+](=O)[O-])=C(N)Oc3c2c(=O)oc2ccccc32)c1 (stereo unspecified) | x | 9 | 37 | -8 | -14 | 59*
COC(=O)[C@@H]1[C@@H](CO)[C@@H]2Cn3c(ccc(C4=CCCCC4)c3=O)[C@H]1N2C(=O)NC(C)C | -11 | x | x | x | x | x
O=C(Cc1cccnc1)N1CCCCN2[C@H](CO)[C@H](c3ccc(/C=C/c4ccccc4)cc3)[C@H]2C1 | -20 | x | x | x | x | x
Cc1ccccc1-n1c(O)c(/C=N/NC(=O)c2ccccc2O)c(=O)[nH]c1=S | 26 | 50 | -55* | -5 | 40 | -64
O=C(C1CCCO1)N1CCC2(CC1)OCCO2 (stereo unspecified) | x | 9 | -90* | 5 | -11 | -91
CCCNC(=O)c1c(N)n(Cc2ccc3c(c2)OCO3)c2nc3ccccc3nc12 | x | 31 | x | -4 | 58* | x
CC1=CC(C)CC(C)OC(=O)CC(c2ccc(O)cc2)NC(=O)C(Cc2c(Br)[nH]c3ccccc23)N(C)C(=O)C(C)NC(=O)C(C)C1 (stereo unspecified) | 82* | 4 | x | -2 | 70* | x
CC(=O)OC1CC2OC3C=C(C)CCC3(C)C1(C)C21CO1 (stereo unspecified) | 104* | 98* | x | x | 84* | x
Cc1cc(OCC(=O)O)c2c3c(c(=O)oc2c1)CCCC3 | x | -24 | -7 | 4 | 2 | -1
SMILES | LGR2 inh | TWEAK Fn14 block | HSF1 inh | LMP1 NFkB inh | TROY signal inh | HSF1 activator
CSc1ccc(C(=O)C2CCCN(Cc3cccnc3)C2)cc1 (stereo unspecified) | 15 | 19 | 51 | 8 | -2 | 104*
COC1C(O)C(C)OC(OC2CCC3(C)C(CCC4C3C(O)CC3(C)C(C5=CC(=O)OC5)CCC43O)C2)C1O (stereo unspecified) | 90* | 86* | x | 57* | 55* | x
C=C1C(=O)OC2CC(C)C3C=CC(=O)C3(C)C(O)C12 (stereo unspecified) | x | 102* | x | 93* | 26 | x
C/C=C/c1ccc(C2[C@@H]3CN(C(=O)C4CCOCC4)C[C@H]2N3)cc1 (stereo partly specified) | -1 | x | x | x | x | x
COC(=O)[C@@H]1[C@@H](CO)[C@@H]2Cn3c(ccc(-c4cccnc4)c3=O)[C@H]1N2S(=O)(=O)c1ccccc1C | -3 | x | x | x | x | x
O=C(Cc1ccncc1)N1CCCCN2[C@H](CO)[C@@H](c3ccc(C#Cc4ccccc4F)cc3)[C@H]2C1 | 16 | x | x | x | x | x
O=C(c1ccccc1)C(CN1CCCC1)c1ccccc1 (stereo unspecified) | u | 71* | 22 | 73* | 11 | 50
Cc1ccc(OC(=O)N(C)C[C@@H]2OCc3ccccc3-c3c(n(C)c4ccccc34)C(=O)N([C@@H](C)CO)C[C@H]2C)cc1 | 33 | x | x | x | x | x
CCN(CCCl)c1cc(CN(C)C)cc(NC(=O)c2ccc(C(=O)Nc3cc(CN(C)C)cc(N(CC)CCCl)c3)cc2)c1 | 95* | 99* | x | 87* | 54* | x
O=c1[nH]c2ccccc2n1C1CCN(C(c2ccccc2OC(F)(F)F)c2nnnn2Cc2ccccc2)CC1 (stereo unspecified) | 61* | 61* | x | x | 61* | x
C=C1C(=O)O[C@H]2[C@H]1[C@H](OC(=O)CC(=O)O[C@@H]1C[C@@H](C)[C@@H]3C=CC(=O)[C@@]3(C)[C@H]3OC(=O)C(=C)[C@H]13)C[C@@H](C)[C@H]1C=CC(=O)[C@]12C | -7 | 17 | 35 | -7 | -15 | 31
CCn1c(=O)cc(SCC(=O)N2CCC3(CC2)OCCO3)c2ccccc21 | -27 | 14 | 34 | 2 | -22 | 68*
CC(C)CNC(=O)c1c(N)n(Cc2ccc3c(c2)OCO3)c2nc3ccccc3nc12 | x | 27 | 3 | -1 | 63* | 21
C[C@]12CC[C@H](O)C[C@H]1CC[C@@H]1[C@@H]2C[C@@H](O)[C@]2(C)[C@@H](C3=CC(=O)OC3)CC[C@]12O | 80* | 56* | x | 68* | 47 | x
O=C(O)[C@@H]1[C@@H](CO)[C@@H]2Cn3c(cccc3=O)[C@H]1N2C(=O)c1ccccc1 | 27 | x | x | x | x | x

Assay outcomes (PubChem BioAssay)
